Test results published in PubChem BioAssay AID686978 (National Center for Advancing Translational Sciences (NCATS), 2013).
Screen size: about 420,000 compounds; about 64,000 (15%) were called active. Another 27% or so got no clear call; they are omitted. Only a sample is shown. Values without a mark were called inactive. The call rests on the fitted dose curve; in most records, active means well fitted inhibition curve with a large enough effect; inconclusive means small, poorly fitted or top-dose-only effect; inactive means flat fitted curve, though single readings scatter.

Test: qHTS for Inhibitors of human tyrosyl-DNA phosphodiesterase 1 (TDP1): qHTS in cells in absence of CPT; further: nearly all actives have a fitted effect of over 55% in size
Settings: DT40 Tdp1-/- hTDP1 cells, no CPT, ATP luminescence, 48 h; activity change, negative = growth inhibition: at 46.2 µM (top of the series)
Source text: Human tyrosyl-DNA phosphodiesterase 1 (TDP1) is a novel repair gene, and we propose to use it as a new target for anticancer drug development. TDP1 is not an essential protein, but under treatment with topoisomerase I poison (camptothecin: CPT), TDP1 works as a critical factor for cell survival. To directly identify novel TDP1 inhibitors active in a cellular environment, we have knocked-out the Tdp1 gene in chicken DT40 cells (Tdp1-/-) and generated a complemented counterpart cells that contains a stable transfection of the human TDP1 gene (Tdp1-/-;hTDP1 cells). For the primary screen, Tdp1-/-;hTDP1 cells will be exposed to small molecules in the presence or absence of CPT, and their growth kinetics will be evaluated after 48 hours by measuring ATP activity. […] The hit compounds will then be evaluated in the presence or absence of CPT using Tdp1-/- cells. […] In tertiary assays, biochemical gel-based assays will be used to assess whether the hit compounds specifically target TDP1.
To this end, we have screened this cell line against the MLSMR in two primary screens. In one screen we add CPT and in the other we screen in the absence of CPT; this AID represents the screen where CPT was absent.
NIH Chemical Genomics Center [NCGC]
NIH Molecular Libraries Probe Centers Network [MLPCN]
Assay Submitter (PI): Yves Pommier, NCI
DT40-hTDP1 cells without 20 nM Camptothecin (add 20 microL of DMSO in 1 L of cell culture medium) were dispensed at 400 cells/5microL/well in tissue culture treated 1536-well white wall/solid bottom assay plates (Greiner Bio-One North America, NC, U.S.A.) using a Multidrop Combi 8 channel dispenser (Thermo Fisher, Waltham, MA, USA). 23 nL compounds and controls were transferred using the pin tool (Kalypsys, San Diego, CA, USA) to the assay plates. The assay plates were then incubated at 37 masculineC for a minimum 48 hr. Three microL of Cell Titer Glo solution was added to the plates and incubated at RT in dark for 30 min. Luminescence was read using ViewLux (Perkin Elmer) with 1 sec exposure slow speed, high gain and 2x binning.
On the % scale 0 is the no-effect control and ±100 the full control effect; potency means the concentration at half of the fitted maximal effect.

Row | SMILES | activity change, negative = growth inhibition | Potency
1 | Cc1ccc(-c2c3c(=O)n(C)c(=O)n(C)c3cn2-c2ccccc2O)cc1 | -4.34% | –
2 | CN(CC(=O)Nc1ccc(F)cc1)CC(=O)N1CCCCC1 | -14.5% | –
3 | CSc1n[nH]c(-c2ccco2)n1 | -7.2% | –
4 | CC1=NN(C(C)C)C(=O)C1 | -12.2% | –
5 | CCOC(=O)[C@H]1[C@H]2COc3cc(OC)ccc3[C@@H]2N2C(=O)N(c3ccc(Br)cc3)C(=O)[C@@]12C | – | 18.4 µM (active)
6 | CCCCC(CCC(=O)Nc1ccc(C(=O)OCC)cc1)C(=O)O (centres undefined) | -4.15% | –
7 | CS(=O)(=O)N1CCN(CC(=O)NC2CCCC2)CC1 | -27.4% | –
8 | CCCCc1nc(NCCN)c(C#N)c2c1CSC(C)(C)C2 | – | 20.6 µM (active)
9 | COc1ccc(CCNC(=O)c2c3c(nc4ccccc24)C(=O)N(C2CCCCC2)C3)cc1OC | – | 23.1 µM (active)
10 | Cc1cccc(C)c1NC(=O)NC1=CCCN1C | -1.42% | –
11 | CC(=O)c1ccc(NC(=O)C2CCCN2S(=O)(=O)c2cccs2)cc1 (centres undefined) | -19.4% | –
12 | CC1CCCCN1CC(=O)NCc1ccc2c(c1)OCO2 (centres undefined) | -10.4% | –
13 | Cc1nc2nc(SCC(=O)NCc3ccco3)nn2c(C)c1Cc1ccccc1 | -22.9% | –
14 | CSCCC(NC(=O)c1ccc(Cl)cc1Cl)C(=O)NNC(=O)c1csc(N2CCOCC2)n1 (centres undefined) | 15.3% | –
15 | COc1ccccc1NC(=O)C1=C(C)Nc2nc3ccccc3n2C1c1cccs1 (centres undefined) | – | 3.26 µM (active)
16 | COc1ccccc1NC(=O)CN1C(=O)c2ccccc2Sc2ccc(C(=O)N3CCCC3)cc21 | -29.9% | –
17 | CC(=O)Nc1cccc(C(=O)OCN2C(=O)c3ccccc3C2=O)c1 | 9.39% | –
18 | Nc1nc2cc(Cl)ccc2n1N | -9.62% | –
19 | Cc1c(NC(=O)c2cc(=O)c3ccccc3o2)c(=O)n(-c2ccccc2)n1C | 0.865% | –
20 | CC(=O)Oc1ccc2c(c1)C(=O)c1ccccc1C2=O | -18.9% | –
21 | O=C(COC(=O)Cc1ccccc1F)NCCc1ccccc1 | 4.69% | –
22 | COC(=O)c1ccc(COc2ccc(/C=C/C(=O)c3ccc(OC)c(CSCC(=O)O)c3)cc2OC)cc1 | -10.6% | –
23 | CC(C)(C)N1CC(c2nc3ccccc3n2Cc2ccc(F)cc2)CC1=O (centres undefined) | -19.4% | –

Row | SMILES | activity change, negative = growth inhibition | Potency
24 | Oc1ccc(Br)cc1/C=N/Nc1ccccn1 | – | 3.66 µM (active)
25 | CC1=C(C(N)=O)C(c2sccc2C)n2nnnc2N1 (centres undefined) | -5.04% | –
26 | CN(CC(=O)NCCc1ccccc1)S(=O)(=O)c1cnc[nH]1 | 18.4% | –
27 | CC1(C)S[C@@H]2[C@H](N=CN3CCCCCC3)C(=O)N2[C@H]1C(=O)O | -23.2% | –
28 | CCOC(=O)c1c(NC(=O)CNC2CCCc3ccccc32)sc(C(N)=O)c1C (centres undefined) | – | 16.4 µM (active)
29 | COc1ccc(C(=O)NC(C)Cn2nc(C)cc2C)cc1OC1CCN(C(C)=O)CC1 (centres undefined) | -0.393% | –
30 | CCOC(=O)C(C)Oc1cccc2c(=O)n(CC(=O)N3CCc4ccccc43)ccc12 (centres undefined) | -8.97% | –
31 | CCOc1ccc(C(=O)Nc2ccncc2)cc1 | – | 18.4 µM (active)
32 | CN(c1ccccc1)S(=O)(=O)c1cc(C(=O)OCC(=O)N2CCN(C(=O)c3ccco3)CC2)ccc1Cl | – | 23.1 µM (active)
33 | COCCNc1nc(NCc2ccc(NC(C)=O)cc2)c2sccc2n1 | -5.82% | –
34 | C#CCOCCOCCOCCNc1nc(N2CCN(C(=O)C([C@@H](C)CC)n3cc(C(N)COC(=O)C(F)(F)F)nn3)CC2)nc(N2CCN(C(=O)[C@H](CCCCN)n3cc(C(N)CC(C)C)nn3)CC2)n1 (some centres undefined) | -1.26% | –
35 | CCOC(=O)N1CCN(C(=O)c2cc3c(-c4ccc(Cl)cc4)nn(C)c3s2)CC1 | – | 11.6 µM (active)
36 | Cc1cc(C(=O)N/N=C\C(Br)=C\c2ccccc2)c(C)o1 | – | 16.4 µM (active)
37 | CC(C)(C)n1nnnc1C(c1ccccc1F)N1CCN(C(=O)c2ccco2)CC1 (centres undefined) | -12.2% | –
38 | O=C(NC(=S)NC1CCCCC1)c1ccc(Cl)cc1 | -24.8% | –
39 | CCC(C)(C)NC(=O)CN(C(=O)CCC(=O)Nc1cc(C)ccn1)c1ccc2c(c1)OCCO2 | -8.85% | –
40 | CCCCNC(=O)N(O)C1N(/N=C/c2ccc(N(C)C)cc2)C(=S)SC1(C)C (centres undefined) | -11% | –
41 | FC(F)(F)c1ccc(-n2cn[nH]c2=S)cc1 | -10.5% | –
42 | Cc1cccc(Nc2ccccc2C(=O)NCc2ccco2)c1C | – | 20.6 µM (active)
43 | CCC(=O)c1ccc(OCC(=O)OCC(=O)NC2CCCCCC2)cc1 | -17% | –
44 | Cn1c(-c2ccccc2)c[n+]2c1CCCCC2 | 0.0239% | –
45 | COc1ccc(CCNC(=O)COC(=O)C2CC2C)cc1 (centres undefined) | -13.2% | –
46 | CCCCN(C(=O)CSCC(=O)Nc1ccc(OC)cc1)c1c(N)n(CCC)c(=O)[nH]c1=O | -4.94% | –

Row | SMILES | activity change, negative = growth inhibition | Potency
47 | COc1ccc(NC(=O)c2ccco2)cc1NC(=O)c1ccc(C#N)cc1F | 10.2% | –
48 | O=C(CSc1nnc(SCc2ccc(F)cc2)s1)Nc1ccc(C(=O)O)cc1 | 5.88% | –
49 | O=C(N/N=C/c1ccco1)c1ccc(C(=O)N/N=C/c2ccco2)o1 | 1.35% | –
50 | COc1ccc(C2(O)C(=O)Nc3ccccc32)cc1 (centres undefined) | -6.73% | –
51 | O=S(=O)(NCCNS(=O)(=O)c1ccccc1)c1ccccc1 | 2.77% | –
52 | COc1ccc(OC)c(/C(C)=N\NC(=O)c2cc3cc(Cl)ccc3n2C)c1 | – | 4.61 µM (active)
53 | CC1COc2ccccc2N1C(=O)c1cccnc1Cl (centres undefined) | -1.42% | –
54 | O=C(Cc1ccc(NC(=O)C2CCCN(C(=O)C3CCCCC3)C2)cc1)Nc1cccc(C(=O)N2CCCCC2)c1 (centres undefined) | -20.7% | –
55 | NC(=O)CCC(NS(=O)(=O)c1ccc(Cl)cc1)C(=O)NCc1ccccc1Cl (centres undefined) | -4.28% | –
56 | O=C(Cc1ccc(Cl)cc1)NC1CCS(=O)(=O)C1 (centres undefined) | 12.7% | –
57 | CCOC(=O)c1ccc(NC(=O)C2CC(=O)N(c3ccc4c(c3)OCCO4)C2)cc1 (centres undefined) | -1.25% | –
58 | O=C(CCS(=O)(=O)c1cc(Br)cc2c1N(C(=O)C1CC1)CC2)Nc1ccc(C(F)(F)F)cc1 | -6.43% | –
59 | COc1ccc(C(=O)Nc2ccc(N3CCC(C)CC3)cc2)cc1Br | -28% | –
60 | CC1CCCCC12NC(=O)N(CC(=O)N1CCN(c3ccccc3)CC1)C2=O (centres undefined) | -0.12% | –
61 | Cc1[nH]c2ccccc2c1-c1ccc(Cl)nn1 | 13.8% | –
62 | Cc1ccc(NC(=O)CSc2nc(=O)n(CCN(C)C)c3c2CCCC3)c(C)c1 | 4.62% | –
63 | COc1ccc(Br)cc1C(=O)Nc1cccc(C)c1C | -22.7% | –
64 | Cc1ccc(S(=O)(=O)CC(=O)Nc2nnc(C)s2)cc1 | 3.14% | –
65 | Cc1cccc(-n2cnc(C(=O)NNC(=S)Nc3ccccc3)c2)n1 | – | 23.1 µM (active)
66 | Cc1[nH]c2ccccc2c1C(=O)C(=O)N(C)c1ccccc1 | -24.6% | –
67 | Cn1c(=O)c2c(-c3ccccc3Br)n(Cc3ccccc3)cc2n(C)c1=O | – | 18.4 µM (active)
68 | Cc1ccc(S(=O)(=O)NCCSc2ccccc2)cc1[N+](=O)[O-] | -20.9% | –
69 | NC(=O)Nc1ccc(C(=O)OCC(=O)NC2CCCc3ccccc32)cc1 (centres undefined) | -9.68% | –
